Measurements reported in PubChem BioAssay AID1376 (SRMLSC, 2008).
Hit rate of the full screen: of about 220,000 compounds, about 530 (0.24%) were called active. The entries come from a sample that favours actives as a whole. Entries with a potency or affinity are not part of this list. A number with no mark means an inactive call. No stated cut-off is given here; in the data, active means inhibition above about 13%; inconclusive means no clear call, values can overlap the other calls; inactive means below that.

Target: Bifunctional protein GlmU (Mycobacterium tuberculosis (strain ATCC 25618 / H37Rv)) (UniProt P9WMN3)
Sequence (P9WMN3 whole entry, looked up): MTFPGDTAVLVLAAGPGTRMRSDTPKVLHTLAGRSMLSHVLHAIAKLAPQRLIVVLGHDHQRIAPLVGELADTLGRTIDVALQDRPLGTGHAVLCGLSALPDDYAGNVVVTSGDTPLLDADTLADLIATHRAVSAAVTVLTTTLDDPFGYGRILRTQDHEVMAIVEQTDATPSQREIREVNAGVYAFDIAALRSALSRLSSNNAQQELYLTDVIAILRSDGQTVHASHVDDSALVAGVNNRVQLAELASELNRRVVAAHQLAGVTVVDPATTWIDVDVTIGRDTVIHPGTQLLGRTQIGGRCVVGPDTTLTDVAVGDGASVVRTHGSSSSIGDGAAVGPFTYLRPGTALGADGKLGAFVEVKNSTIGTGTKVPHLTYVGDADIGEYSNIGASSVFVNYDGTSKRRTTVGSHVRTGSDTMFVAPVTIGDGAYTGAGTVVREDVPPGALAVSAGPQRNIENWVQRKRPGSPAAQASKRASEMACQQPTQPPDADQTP
Assay: inhibition of mycobacterial GlmU enzyme – biochemical, glucosamine-1-phosphate acetyltransferase (AID 1376);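 further: 0% = complete reaction with vehicle and 100% = reaction without substrate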
Details: M. tuberculosis GlmU acetyltransferase enzyme assay; active compounds read high;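 tested at 30 µM in the primary screen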

Row | Compound | inhibition
1 | Cc1cc(C(=O)NC(C)c2ccccc2)c2cc(F)ccc2n1 (centres undefined) | 2.48%
2 | CNc1ccc(Br)cc(C(=O)/C=C/c2cccc(OC)c2OC)c1=O | 0.88%
3 | O=C(NCc1ccccc1Cl)c1ccc(-c2ccccc2)cc1 | -4.31%
4 | Cc1ccc(C(=O)Nc2ccc(Oc3ccc(C(=O)O)c(C(=O)O)c3)cc2)cc1C | 47.7% (active)
5 | Cc1ccccc1Oc1ccc(NC(=O)C2CC=CCC2C(=O)O)cc1 (centres undefined) | 3.98%
6 | O=C(Nc1cccc(-c2csc(Nc3ccc(Cl)cc3)n2)c1)c1cccc(C(F)(F)F)c1 | 0.14%
7 | Oc1cccc2cc3cccc(O)c3c(O)c12 | -0.27%
8 | Cc1ccc(NC(=O)CN2C(=O)S/C(=C\c3cc(C)n(-c4cccc(C(=O)O)c4)c3C)C2=O)cc1 | 0.24%
9 | Cc1c(C(=O)NCc2cccnc2)sc2ncn(CC(=O)N3CCCCC3C)c(=O)c12 (centres undefined) | -7.32%
10 | CCc1cccc(CC)c1NC(=O)COC(=O)c1ccccc1-c1nc2ccccc2s1 | -1.43%
11 | CCO[C@@H]1OC(C(=O)Nc2ccccc2)=C[C@H](c2ccc(Br)cc2)[C@H]1CCCO | 1.98%
12 | Cc1ccccc1NC(=O)CN1C(=O)S/C(=C\c2ccc(-c3cccc(C(=O)O)c3C)o2)C1=O | -5.01%
13 | Cc1cc(N2CCN(S(=O)(=O)c3ccccc3)CC2)c2ccccc2n1 | -2.32%
14 | O=C(NC(=S)NNC(=O)c1ccccc1F)c1cccnc1 | 3.92%
15 | CSc1cccc(NC(=O)CN(Cc2ccc(Cl)cc2)S(C)(=O)=O)c1 | -1.38%
16 | COc1ccc(C2C=C(c3ccc(Br)s3)Nc3ncnn32)cc1OC (centres undefined) | 14.2% (active)
17 | O=C(CSc1nnc(-c2ccccc2Cl)n1Cc1ccco1)Nc1ccc2c(c1)OCCO2 | -6.82%
18 | CC(C)CNC(=O)C1Nc2ccccc2C2C=CCC12 (centres undefined) | 0.47%
19 | CSc1ccccc1NC(=O)Nc1ccc(Cl)cc1 | 1.07%
20 | Cc1ccc(N2C(=O)c3cccc4c(C(=O)O)ccc(c34)C2=O)cc1 | -2.11%
21 | COc1ccc(Cl)cc1S(=O)(=O)NC1CC(C)(C)NC(C)(C)C1 | 4.3%
22 | Cc1cc(/C=N/NC(=O)c2cccc([N+](=O)[O-])c2)c(C)n1-c1ccccc1 | -3.02%
23 | O=C(Nc1cc2c(ccc3ccccc32)oc1=O)C1CCCCC1 | 0.95%
24 | OC(CNCc1ccc2c(c1)OCO2)COc1ccc(F)cc1 (centres undefined) | -6.96%

Row | Compound | inhibition
25 | COc1ccc2ccccc2c1C1CC(=O)N2CN(C)CSC2=C1C#N (centres undefined) | 13.8% (active)
26 | COc1ccccc1NC=C1C(=O)OC2(CCCCC2)OC1=O | 13.1% (active)
27 | CC(C)C(NC(=O)C1CCC(C(C)(C)C)CC1)C(=O)NCc1cccnc1 (centres undefined) | 5%
28 | CC1=C/C(=N\OS(=O)(=O)c2ccccc2)C(C)=CC1=O | 10.7%
29 | O=C(/C=C/c1ccccc1)Oc1cccc2cccnc12 | 0.34%
30 | CCn1c2ccccc2c2cc(/C=N/n3cn[nH]c3=S)ccc21 | 13% (active)
31 | Cc1cc(/C=N/NC(=O)c2cccc(F)c2)c(C)n1-c1ccccc1 | 0.73%
32 | CCCSc1nc2c(c(=O)[nH]c(=O)n2C)n1CC(O)COc1ccccc1 (centres undefined) | 14.1% (active)
33 | COc1ccc(C(c2c(O)nc[nH]c2=O)c2c(O)nc[nH]c2=O)cc1 | 0.27%
34 | CCOc1c(O)ccc(/C=C2\SC(=S)NC2=O)c1[N+](=O)[O-] | 12.8% (active)
35 | O=C1OC(c2cccs2)=N/C1=C\c1ccc(-c2cccc(Cl)c2)o1 | 7.15%
36 | COC(C[C@@H]1O[C@@H]1C(=O)[C@@H](C)OCc1ccccc1)OC | 14.7% (active)
37 | O=C(CN1N=C(c2ccccc2)CCC1=O)NCCN1CCc2ccccc2C1 | -1.06%
38 | O=C(Nc1ccc(Cl)cc1)c1ccc2nsnc2c1 | 4.02%
39 | Cc1sc2nc(SCC(=O)NCCO)n(C)c(=O)c2c1C | 3.09%
40 | c1ccc(CCn2nnnc2C(c2cccnc2)N2CCN(c3ccccc3)CC2)cc1 (centres undefined) | -3.96%
41 | CCOc1ccc(NC(=O)C2=C(C)C(=O)OC23CCC(C)CC3)cc1 (centres undefined) | 3.82%
42 | COc1cc(/C=c2\sc3n(c2=O)C(c2ccccc2)C(c2ccccc2)=NN=3)ccc1O (centres undefined) | -0.15%
43 | Cc1ccc(N2NC(=O)/C(=C/c3ccc(-c4ccc(Cl)c(C(=O)O)c4)o3)C2=O)cc1 | 7.4%
44 | O=c1cc(CSc2nnc3ccccn23)c2c(ccc3ccccc32)o1 | 5.61%
45 | Cc1ccc(-c2nnc(CSc3nnc(COc4ccccc4)n3-c3ccc(C)cc3)o2)cc1 | 2.51%
46 | O/C(=C\Sc1nnc(Cc2ccccc2)o1)c1ccc(Br)cc1 | 9.57%
47 | Nc1ccc(Nc2ccccc2)c(S(=O)(=O)O)c1 | 36.2% (active)
48 | CN(C)c1ccc(/C=C/c2ccc3ccccc3[n+]2C)cc1 | -0.66%

Row | Compound | inhibition
49 | O=C(O)c1ccc(/C=C/c2nc3sc4c(c3c(=O)[nH]2)CCC4)cc1 | 2.03%
50 | CCN(CC)c1ccc(/C=C2/C(=O)NC(=O)N(Cc3ccco3)C2=O)cc1 | -0.51%
51 | O=C(CNc1cccc(C(F)(F)F)c1)N/N=C/c1cccc(Br)c1 | -0.17%
52 | CC(C)CCNc1nnnc2c1sc1nc(N3CCOCC3)c3c(c12)CC(C)(C)SC3 | 2.31%
53 | CCOC(=O)C1=C(C)N=C2SC(C)C(=O)N2C1c1ccc(OCC)c(OCC)c1 (centres undefined) | 14.7% (active)
54 | Cc1ccc(C)c2[nH]c(=O)c(CN(Cc3ccc4c(c3)OCO4)Cc3nnnn3Cc3ccco3)cc12 | 2.41%
55 | COc1ccc(C(=O)NC(=S)Nc2nc(C)cc(C)n2)cc1Br | 13.4% (active)
56 | COc1ccc(NC(=O)Nc2ccccn2)cc1OC | 5.35%
57 | CC(=O)c1ccc(N2CCN(C(=O)/C=C/c3ccc4ccccc4n3)CC2)cc1 | 0.1%
58 | COc1ccc(NC2=C(Cl)C(=O)N(c3ccccc3)C2=O)c(OC)c1 | 4.46%
59 | Cn1cnnc1SCc1cccc(Br)c1 | 2.34%
60 | CCS(=O)(=O)NCCNc1ccc([N+](=O)[O-])cc1 | 1.84%
61 | O=C(Nc1ccccc1)c1ccccc1N=Cc1ccccc1O | -2.01%
62 | O=C(CCN1CCN(c2ccccc2)CC1)Nc1ccc(Cl)cc1 | 7.38%
63 | COc1ccc(C(=O)Nc2cccc(OC)c2)cc1 | 6.57%
64 | CC1CCN(c2ncnc3ccccc23)CC1 | 2.04%
65 | O=c1c2ccccc2n(Cc2ccccc2F)c(=O)n1Cc1ccccc1F | 4.63%
66 | COc1ccc(/C=N/c2c(-c3ccc(OC)cc3)nc3n2CCS3)cc1 | -0.71%
67 | COC(=O)c1cnc(N2CCCN(S(=O)(=O)c3ccc(C(F)(F)F)cc3)CC2)nc1C(F)(F)F | 1.89%
68 | Cc1csc(OCc2ccc(C#N)cc2)n1 | 4.28%
69 | CCN(CC)S(=O)(=O)c1ccc(N2CCOCC2)c(NC(=O)Cc2ccccc2)c1 | -0.9%
70 | CC(=O)c1cccc(NC(=O)N2CCC(c3nnc(SCC(N)=O)n3C)CC2)c1 | 12.8% (active)
71 | Cc1ccccc1NC(=O)Nc1cc(-c2ccccc2)nn1C | -3.02%
72 | CCOC(=O)C1Nc2ccc(OC(F)(F)F)cc2C2C=CCC12 (centres undefined) | 1.1%

Row | Compound | inhibition
73 | O=C(Nc1ccc(Cl)cc1)Nc1ccccc1C(=O)O | -1.73%
74 | CCNC1=C(Cl)C(=O)c2ccccc2C1=O | -3.8%
75 | COc1ccc(/C=N/NC(=O)CCN2CCCCC2c2cccnc2)cc1Cn1cc([N+](=O)[O-])cn1 (centres undefined) | 12.8% (active)
76 | CCOC(=O)CSc1nc2sc(C)c(C)c2c(=O)n1C | 3.47%
77 | Cc1ccc(C(=O)COC(=O)CNS(=O)(=O)c2ccccc2)cc1[N+](=O)[O-] | -0.84%
78 | COc1ccc(C/C(C)=N/NC(=S)Nc2ccccc2F)cc1 | -0.55%
79 | Cc1ccccc1/C=N/NC(=O)Cc1ccc(Cl)cc1 | 0.8%
80 | C/C(Cl)=C/Cn1c(NCCCn2ccnc2)nc2c1c(=O)[nH]c(=O)n2C | -3.26%
81 | CCCNCc1cc(Br)ccc1OCC(=O)NCCc1ccccc1 | 0.38%
82 | CNS(=O)(=O)c1c(C)cc(C)c(N(C)S(=O)(=O)c2ccccc2)c1C | 4.09%
83 | COc1cccc(C2=NOC(C(=O)Nc3cc(OC)c(OC)c(OC)c3)C2)c1 (centres undefined) | -0.12%
84 | CCn1c(SCC(=O)N2CCc3ccccc32)nc2c(c1=O)SC(C)C2 (centres undefined) | 2.91%
85 | CC(=O)Nc1cccc(NC(=O)CSc2ccc(C(F)(F)F)cc2[N+](=O)[O-])c1 | 1.81%
86 | CCN(CC)S(=O)(=O)c1cc(NC(=O)Cc2n[nH]c(=O)c3ccccc23)ccc1C | 7.13%
87 | CC(=O)N=c1sc2ccccc2n1C | -1.3%
88 | O=C(O)c1ccc2c(c1)C1C=CCC1C(c1ccncc1)N2 (centres undefined) | -9.79%
89 | FC(F)(F)c1cnc(NNC(=S)Nc2cccnc2)c(Cl)c1 | 2.72%
90 | CC(C)c1nnc(NC(=O)CCC(=O)N2CCN(Cc3ccccc3)CC2)s1 | 3.04%
91 | Cc1cccc(/C(N)=N/OC(=O)CCc2ccccc2)c1 | 3.83%
92 | CCCn1c(SCc2ccon2)nc2ccccc2c1=O | 1.08%
93 | NC(=O)Nc1cccc2ccccc12 | 14.6% (active)
94 | O=C(Nc1cccc(O)c1)c1cc2nc(-c3ccccc3)cc(-c3ccccc3)n2n1 | 1.52%
